Laboratory results from ChEMBL document CHEMBL3988442, “University of Dundee, Small-Polar-MMV Screening Library” (2021).
For some assays here: Measured potencies and affinities stand elsewhere.

Assays:
Design in all cases: scale not given: direction of the effect not stated beside the values
[1] = target: Protein translocase subunit SecA (Escherichia coli (strain K12)) (UniProt P10408); assay: Assay to Identify E. coli SecA ATPase Inhibitors; type: functional; conditions: 30 µM
[2] = target: T1, Ubiquitin-activating enzyme e1, putative (Leishmania donovani (strain BPK282A1)) (UniProt E9BSI1); assay: Leishmania donovani Ubiquitin Activating Enzyme (LdE1); type: functional; conditions: 30 µM
T1 sequence (whole entry): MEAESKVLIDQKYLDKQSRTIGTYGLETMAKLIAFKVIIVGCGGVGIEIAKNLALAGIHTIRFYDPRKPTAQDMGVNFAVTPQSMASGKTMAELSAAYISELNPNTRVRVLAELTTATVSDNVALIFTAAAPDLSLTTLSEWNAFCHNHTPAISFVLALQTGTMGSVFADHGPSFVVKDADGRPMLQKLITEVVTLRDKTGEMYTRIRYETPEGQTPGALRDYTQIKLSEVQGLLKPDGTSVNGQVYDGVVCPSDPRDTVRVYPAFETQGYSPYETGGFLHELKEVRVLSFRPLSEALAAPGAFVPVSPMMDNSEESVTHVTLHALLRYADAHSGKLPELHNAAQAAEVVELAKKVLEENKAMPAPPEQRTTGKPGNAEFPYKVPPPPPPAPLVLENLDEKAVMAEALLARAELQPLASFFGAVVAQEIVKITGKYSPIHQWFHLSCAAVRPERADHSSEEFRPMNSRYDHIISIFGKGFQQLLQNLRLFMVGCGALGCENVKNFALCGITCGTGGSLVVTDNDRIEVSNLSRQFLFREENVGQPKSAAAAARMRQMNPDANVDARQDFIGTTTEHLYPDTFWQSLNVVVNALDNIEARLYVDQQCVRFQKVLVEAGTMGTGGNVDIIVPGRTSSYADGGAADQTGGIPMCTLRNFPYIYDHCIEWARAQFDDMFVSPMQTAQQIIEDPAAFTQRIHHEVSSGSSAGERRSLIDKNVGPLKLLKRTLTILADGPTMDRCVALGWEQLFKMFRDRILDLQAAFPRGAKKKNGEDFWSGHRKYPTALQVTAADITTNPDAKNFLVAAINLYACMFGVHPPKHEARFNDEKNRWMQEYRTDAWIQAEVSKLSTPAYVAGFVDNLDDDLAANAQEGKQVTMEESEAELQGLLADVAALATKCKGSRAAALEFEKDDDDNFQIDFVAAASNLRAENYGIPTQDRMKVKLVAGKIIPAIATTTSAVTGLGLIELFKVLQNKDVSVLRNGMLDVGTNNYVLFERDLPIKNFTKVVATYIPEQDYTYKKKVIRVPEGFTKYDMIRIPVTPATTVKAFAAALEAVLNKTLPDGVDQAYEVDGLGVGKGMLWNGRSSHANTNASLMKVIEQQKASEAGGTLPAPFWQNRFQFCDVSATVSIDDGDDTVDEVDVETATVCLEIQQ

[3] = target: AMP-activated protein kinase, AMPK (Homo sapiens) (UniProt P54646+O43741+P54619+Q9UGJ0+Q9Y478+Q13131+Q9UGI9); assay: AMP-dependent Kinase enzyme assay. An in vitro enzyme assay that detects ADP turnover that is directly proportional to AMPK activity. This uses naive AMPK that is activated during the assay with MK-8722; type: functional; conditions: 30 µM
[4] = target: Sialic acid-binding Ig-like lectin 9 (Homo sapiens) (UniProt Q9Y336); assay: Hs-Siglec9 ALPHAscreen SOP 20170721; conditions: 10 µM
Sialic acid-binding Ig-like lectin 9 (Homo sapiens), sequence (Q9Y336 whole entry): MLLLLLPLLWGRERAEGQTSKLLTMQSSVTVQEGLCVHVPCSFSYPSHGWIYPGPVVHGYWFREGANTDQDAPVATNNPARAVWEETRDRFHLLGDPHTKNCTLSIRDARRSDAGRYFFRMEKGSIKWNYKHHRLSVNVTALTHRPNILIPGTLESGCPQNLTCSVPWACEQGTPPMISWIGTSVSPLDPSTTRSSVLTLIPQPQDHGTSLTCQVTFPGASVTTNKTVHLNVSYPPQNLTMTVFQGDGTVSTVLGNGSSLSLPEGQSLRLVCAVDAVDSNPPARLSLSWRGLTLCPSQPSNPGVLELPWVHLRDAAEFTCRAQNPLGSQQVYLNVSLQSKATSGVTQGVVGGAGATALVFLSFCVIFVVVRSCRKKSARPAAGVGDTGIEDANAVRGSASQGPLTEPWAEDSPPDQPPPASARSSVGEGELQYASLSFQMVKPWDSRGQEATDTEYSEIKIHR

[5] = test system: Trypanosoma cruzi; assay: Trypanosoma cruzi phosphomannomutase and mannose-1-phosphate guanylyltransferase assay; type: functional; conditions: 10 µM
[6] = target: T2, Arginase-2, mitochondrial (Homo sapiens) (UniProt P78540); assay: in vitro enzyme assay to detect the production of urea directly proportional to the activity of Arginase II; type: functional; conditions: 33.3 µM; also: in the data most compounds retested in dose-response had high values
T2 sequence (whole entry): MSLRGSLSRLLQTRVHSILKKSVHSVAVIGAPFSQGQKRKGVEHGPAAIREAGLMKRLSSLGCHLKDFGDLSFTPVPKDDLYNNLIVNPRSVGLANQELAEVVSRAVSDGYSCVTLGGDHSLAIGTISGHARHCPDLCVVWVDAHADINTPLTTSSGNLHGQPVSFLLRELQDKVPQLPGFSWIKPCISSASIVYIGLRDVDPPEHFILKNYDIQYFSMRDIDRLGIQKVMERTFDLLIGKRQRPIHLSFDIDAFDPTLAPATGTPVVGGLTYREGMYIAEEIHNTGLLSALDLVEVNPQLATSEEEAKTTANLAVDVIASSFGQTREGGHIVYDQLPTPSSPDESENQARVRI

[7] = target: T3, Proteasome subunit beta (Trypanosoma cruzi) (UniProt O96673); assay: Trypanosoma cruzi proteasome chymotrypsin-like activity (TcProtChymo) assay.; also: in the data most compounds retested in dose-response had high values; type: functional; conditions: 9.37 µM
T3 sequence (whole entry): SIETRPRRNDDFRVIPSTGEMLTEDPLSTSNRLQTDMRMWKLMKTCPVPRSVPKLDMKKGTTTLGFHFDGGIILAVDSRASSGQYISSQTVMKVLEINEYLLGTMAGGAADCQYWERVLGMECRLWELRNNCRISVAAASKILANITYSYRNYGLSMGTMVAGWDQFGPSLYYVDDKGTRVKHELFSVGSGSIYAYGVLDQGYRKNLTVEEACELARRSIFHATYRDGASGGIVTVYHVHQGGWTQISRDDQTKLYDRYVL

[8] = organism: Homo sapiens; assay: To identify inhibition of the IFN signalling (Jak-Stat) pathway via expression of an eGFP reporter gene under the control of an IFN-stimulated response element (ISRE) containing MxA promoter.; type: functional; conditions: 30 µM
[9] = target: T4, Tyrosyl-tRNA synthetase, putative (Trypanosoma cruzi (strain CL Brener)) (UniProt Q4DSP6); assay: Trypanosoma cruzi tyrosyl tRNA synthetase (TcYRS) _High Tyrosine SOP; type: functional; conditions: 30 µM; also: in the data most compounds retested in dose-response had high values
T4 sequence (whole entry): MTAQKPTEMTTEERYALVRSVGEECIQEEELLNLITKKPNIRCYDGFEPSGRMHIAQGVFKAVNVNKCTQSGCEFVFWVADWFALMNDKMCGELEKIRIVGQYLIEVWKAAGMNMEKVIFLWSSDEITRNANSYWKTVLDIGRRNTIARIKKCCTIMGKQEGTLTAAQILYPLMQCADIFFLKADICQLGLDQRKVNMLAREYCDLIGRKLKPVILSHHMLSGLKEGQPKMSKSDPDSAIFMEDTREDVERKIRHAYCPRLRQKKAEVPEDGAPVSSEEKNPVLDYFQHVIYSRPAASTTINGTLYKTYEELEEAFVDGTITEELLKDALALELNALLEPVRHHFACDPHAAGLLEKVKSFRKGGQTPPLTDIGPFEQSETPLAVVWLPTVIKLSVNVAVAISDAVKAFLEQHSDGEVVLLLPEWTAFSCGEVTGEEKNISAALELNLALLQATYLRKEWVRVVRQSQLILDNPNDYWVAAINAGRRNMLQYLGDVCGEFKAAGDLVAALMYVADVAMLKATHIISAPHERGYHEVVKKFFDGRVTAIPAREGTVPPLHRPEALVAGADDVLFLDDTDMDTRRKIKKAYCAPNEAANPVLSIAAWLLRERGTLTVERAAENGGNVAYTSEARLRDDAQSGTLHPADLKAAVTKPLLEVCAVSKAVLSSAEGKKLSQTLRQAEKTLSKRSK

[10] = target: T4, Tyrosyl-tRNA synthetase, putative (Trypanosoma cruzi (strain CL Brener)); assay: Trypanosoma cruzi tyrosyl tRNA synthetase (TcYRS) SOP; type: functional; conditions: 30 µM
[11] = target: Chromo domain-containing protein 1 (Saccharomyces cerevisiae (strain ATCC 204508 / S288c) (Baker's yeast)) (UniProt P32657); assay: ScCHD-1 Enzyme Inhibition Assay; type: functional; conditions: 30 µM; also: in the data most compounds retested in dose-response had high values
Chromo domain-containing protein 1 (Saccharomyces cerevisiae (strain ATCC 204508 / S288c) (Baker's yeast)), sequence (P32657 whole entry, the tested form may be a part): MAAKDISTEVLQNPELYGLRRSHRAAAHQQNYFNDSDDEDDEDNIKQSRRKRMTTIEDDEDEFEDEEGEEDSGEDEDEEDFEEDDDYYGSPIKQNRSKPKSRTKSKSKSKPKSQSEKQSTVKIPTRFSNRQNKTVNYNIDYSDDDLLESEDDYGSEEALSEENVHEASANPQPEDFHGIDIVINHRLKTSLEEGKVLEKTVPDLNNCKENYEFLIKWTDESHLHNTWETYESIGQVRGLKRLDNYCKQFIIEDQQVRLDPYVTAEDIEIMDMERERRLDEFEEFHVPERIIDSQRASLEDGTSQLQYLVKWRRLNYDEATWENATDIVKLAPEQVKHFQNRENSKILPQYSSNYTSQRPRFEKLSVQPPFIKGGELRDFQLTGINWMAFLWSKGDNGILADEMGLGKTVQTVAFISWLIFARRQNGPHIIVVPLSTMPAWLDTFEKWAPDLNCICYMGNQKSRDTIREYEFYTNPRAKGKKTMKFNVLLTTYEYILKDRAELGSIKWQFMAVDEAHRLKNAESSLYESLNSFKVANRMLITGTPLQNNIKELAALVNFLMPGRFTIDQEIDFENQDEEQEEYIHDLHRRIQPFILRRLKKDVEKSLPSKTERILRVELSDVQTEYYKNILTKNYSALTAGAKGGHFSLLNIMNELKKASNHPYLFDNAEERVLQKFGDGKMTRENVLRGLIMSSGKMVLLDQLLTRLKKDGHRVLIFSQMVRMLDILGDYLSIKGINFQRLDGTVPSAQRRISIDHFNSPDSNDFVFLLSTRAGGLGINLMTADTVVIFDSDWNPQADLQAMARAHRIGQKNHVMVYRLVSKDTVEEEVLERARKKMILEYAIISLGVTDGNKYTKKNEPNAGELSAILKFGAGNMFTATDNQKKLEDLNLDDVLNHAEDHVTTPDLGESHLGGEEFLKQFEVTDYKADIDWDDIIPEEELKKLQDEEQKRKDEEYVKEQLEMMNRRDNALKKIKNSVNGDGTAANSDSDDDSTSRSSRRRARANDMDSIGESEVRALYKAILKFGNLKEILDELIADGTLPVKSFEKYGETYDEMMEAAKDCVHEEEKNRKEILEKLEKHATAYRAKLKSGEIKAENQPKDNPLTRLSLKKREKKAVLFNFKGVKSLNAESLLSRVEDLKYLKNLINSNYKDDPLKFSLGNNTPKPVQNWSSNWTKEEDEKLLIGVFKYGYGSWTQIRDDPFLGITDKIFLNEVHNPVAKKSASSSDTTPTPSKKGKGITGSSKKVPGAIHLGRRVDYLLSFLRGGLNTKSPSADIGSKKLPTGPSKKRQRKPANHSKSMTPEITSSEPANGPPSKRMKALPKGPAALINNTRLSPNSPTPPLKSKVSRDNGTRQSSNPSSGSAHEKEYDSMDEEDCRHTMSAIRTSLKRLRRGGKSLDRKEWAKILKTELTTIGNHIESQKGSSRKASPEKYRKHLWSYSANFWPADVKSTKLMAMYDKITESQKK

Protein translocase subunit SecA (Escherichia coli (strain K12)), sequence (P10408 whole entry): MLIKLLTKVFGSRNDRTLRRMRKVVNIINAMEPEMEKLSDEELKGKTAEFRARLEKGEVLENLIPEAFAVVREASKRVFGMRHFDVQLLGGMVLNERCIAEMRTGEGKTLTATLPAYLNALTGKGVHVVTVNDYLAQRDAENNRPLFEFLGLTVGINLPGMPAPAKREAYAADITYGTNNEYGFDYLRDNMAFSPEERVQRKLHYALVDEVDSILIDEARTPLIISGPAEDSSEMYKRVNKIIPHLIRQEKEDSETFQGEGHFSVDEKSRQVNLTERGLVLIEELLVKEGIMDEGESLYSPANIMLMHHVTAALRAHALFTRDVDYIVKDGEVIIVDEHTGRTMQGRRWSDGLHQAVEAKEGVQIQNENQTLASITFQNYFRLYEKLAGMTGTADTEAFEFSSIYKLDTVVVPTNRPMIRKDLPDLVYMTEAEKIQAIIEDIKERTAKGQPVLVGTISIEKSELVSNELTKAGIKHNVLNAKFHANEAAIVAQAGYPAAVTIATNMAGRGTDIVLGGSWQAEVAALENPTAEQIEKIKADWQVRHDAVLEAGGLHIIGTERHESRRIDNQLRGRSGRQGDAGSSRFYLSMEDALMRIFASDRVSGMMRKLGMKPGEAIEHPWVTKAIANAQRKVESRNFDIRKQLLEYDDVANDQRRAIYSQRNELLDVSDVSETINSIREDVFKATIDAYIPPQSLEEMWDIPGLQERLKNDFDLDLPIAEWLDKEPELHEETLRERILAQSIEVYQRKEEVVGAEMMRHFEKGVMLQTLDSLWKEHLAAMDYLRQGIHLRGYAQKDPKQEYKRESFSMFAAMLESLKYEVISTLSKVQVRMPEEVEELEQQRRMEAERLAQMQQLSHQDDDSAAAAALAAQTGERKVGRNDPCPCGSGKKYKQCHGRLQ

Row | SMILES | Percent Effect [1] [%] | Percent Effect [2] [%] | Percent Effect [3] [%] | Percent Effect [4] [%] | Percent Effect [5] [%] | Percent Effect [6] [%] | Percent Effect [7] [%] | Percent Effect [8] [%] | Percent Effect [9] [%] | Percent Effect [10] [%] | Percent Effect [11] [%]
1 | Cc1ccc2cnn(CCC(=O)NCc3c(C)nn(C)c3C)c2c1 | -6.31 | 2.6 | 0.586 | 1.87 | 0.492 | -1.38 | 8.98 | 7.06 | 3.23 | 6.17 | -1.97
2 | O=C(NC1COC2(CCN(Cc3ccccn3)CC2)C1)c1ccccn1 (configuration not stated) | -2.18 | 23.4 | -0.85 | -5.11 | 0.888 | 8.39 | 16.7 | 10.3 | 10.6 | 16.7 | 31.1
3 | CN1CCCC[C@@H]2[C@H]1[C@@H](c1ccccc1)CCN2C(=O)c1cnccn1 | -4.56 | 1.35 | 4.14 | 1.98 | 0.988 | -3.48 | 21.2 | -2.99 | 5.38 | 11.7 | -17.5
4 | CCn1nc(C)c2nc(C(C)C)nc(NCCOC)c21 | -4.55 | 6.67 | 7.63 | 3.6 | 2.36 | -4.4 | 15.5 | 19.2 | 5.29 | 12.8 | -9.33
5 | CC(=O)N1CC[C@@H]2CN(C(=O)c3ccco3)CCO[C@@H]2C1 | 0.266 | 13.3 | 8.75 | 0.752 | -4.33 | 6.29 | 12.8 | -9.46 | 3.19 | 3.85 | -2.25
6 | Cc1cnn(CCNCc2nc(Cc3ccccc3)no2)c1 | -0.787 | 0 | -3.33 | -0.739 | -1.32 | 5.75 | 5.51 | 13.2 | 5.39 | 7.32 | 2.72
7 | C[C@@H]1CN(C2(C(=O)N3CCOCC3)Cc3ccccc3C2)C[C@H](C)O1 | -4.17 | -37.5 | -3.25 | 0.729 | 0.875 | 1.77 | 8.6 | -18.6 | 5.26 | 7.69 | -3.31
8 | O=C(Nc1cccc(CNCc2cccs2)c1)C1CCCC1 | -4.41 | 13.2 | -0.852 | -3.26 | 2.15 | -2.16 | 2.45 | 3.75 | 6.4 | 18.5 | -4.46
9 | Cc1nc(CN(C)C(=O)Nc2cnn(CC3CCCO3)c2)cs1 (configuration not stated) | -3.47 | -5.41 | -27.6 | 1.65 | -0.965 | 0.952 | 5.86 | 15 | -6.88 | -9.76 | 0.495
10 | CN(CC1CC1)C(=O)CN(Cc1cccc(O)c1)C1CCC(O)CC1 (configuration not stated) | -0.997 | -2.7 | -5.33 | 8.92 | 1.07 | 24.6 | 11.1 | 12 | 0 | 1.24 | 0.446
11 | CC(=O)Nc1cc(C(=O)N2CCOCC2c2ccc(C)o2)ccc1F (configuration not stated) | -3.55 | 2.67 | -3.55 | -1.06 | -2.43 | -1.04 | 4.18 | -20.8 | 0.546 | 3.7 | 1.78
12 | O=C(NCCn1ccc(-c2ccccn2)n1)c1ccncc1 | -1.48 | 8.22 | -7.04 | 17.5 | 6.46 | -3.18 | 9.94 | 4.13 | 2.15 | 10 | -3.21
13 | CCc1[nH]ncc1C(=O)N1CCCN(Cc2cnn(C(C)C)c2)CC1 | -1.61 | 29.7 | -18.5 | -5.54 | 4.62 | -18 | 18.7 | 24.4 | 3.45 | 13.6 | -9.88
14 | Clc1snnc1CN1CCOC(CNc2cccnn2)C1 (configuration not stated) | 0.0334 | -2.6 | -5.26 | 8.04 | 5.8 | 5.34 | 1.18 | -0.834 | 4.85 | 12.2 | -5.35
15 | COCCOCc1cccc(NC(=O)N2CCCC2c2ccncc2)c1 (configuration not stated) | -2.97 | 13 | -3.58 | 1.28 | -4.02 | 1.9 | 5.09 | 16.9 | 6.67 | 7.06 | -20.8
16 | COc1ccc(CNC(=O)c2nn(C)c3c2CS(=O)(=O)CC3)cc1OC | -1.94 | 6.67 | 4.43 | 3.41 | -2.16 | -11.8 | 14.8 | 5.39 | 3.17 | 17.9 | -9.43
17 | Cn1nc(CNC(=O)c2nc3ccccc3s2)c2c1CCOC2 | -1.59 | 0 | 8.14 | 0.56 | 5.03 | -0.645 | 4.18 | 24.8 | 1.06 | 6.41 | -5.4
18 | Cc1nccc(-c2cccc(NCC(=O)N3CCCCCCC3)c2)n1 | -8 | -5.26 | 11.7 | -8.15 | -0.28 | -0.36 | 5.16 | 28.6 | 2.46 | -1.24 | -1.53
19 | CNC(=O)[C@H]1C[C@@H]2CN(C(=O)Nc3ccc(F)cc3)C[C@H]1O2 | -1.87 | 13 | 7.85 | 4.28 | 1.28 | 9.68 | 9.05 | 18.3 | 7.41 | 16.7 | -7.08
20 | Cc1cccc(-c2nc(CN3CCc4cnc(C)nc4C3)no2)c1 | -6.65 | 7.79 | 64 | 10.5 | 0.374 | 1.42 | 0.169 | -1.99 | 10.7 | 9.76 | -4.89
21 | Cc1cccc(OCCC(=O)N2CCCN(C(N)=O)CC2)c1C | -5.63 | -63.3 | -5.53 | -0.36 | -9.54 | 3.8 | 3.85 | 27.5 | -3.45 | -8.86 | -6.9
22 | O=C(O)c1cc(NS(=O)(=O)c2cccc(Cl)c2F)ccc1Cl | -7.65 | 2.6 | 4.08 | 1.53 | -5.8 | -2.13 | 5.57 | 23.4 | -11.7 | -12.2 | -3.44
